Screening results (PubChem BioAssay)
Rows were chosen to be rich in hits. Some 15% of all compounds tested hit in one or more screens of this group.
12-LOX inh: ALOX12 (human) lipoxygenase inhibition | purified 12hLO, xylenol orange hydroperoxide absorbance | actives 1.1% (n = 580,000) | Potency, µM (titrated, usually from 108 µM), for the others: at the top dose activity change, negative = inhibition, hits mostly inhibitors
Target sequence (P18054 whole entry, looked up): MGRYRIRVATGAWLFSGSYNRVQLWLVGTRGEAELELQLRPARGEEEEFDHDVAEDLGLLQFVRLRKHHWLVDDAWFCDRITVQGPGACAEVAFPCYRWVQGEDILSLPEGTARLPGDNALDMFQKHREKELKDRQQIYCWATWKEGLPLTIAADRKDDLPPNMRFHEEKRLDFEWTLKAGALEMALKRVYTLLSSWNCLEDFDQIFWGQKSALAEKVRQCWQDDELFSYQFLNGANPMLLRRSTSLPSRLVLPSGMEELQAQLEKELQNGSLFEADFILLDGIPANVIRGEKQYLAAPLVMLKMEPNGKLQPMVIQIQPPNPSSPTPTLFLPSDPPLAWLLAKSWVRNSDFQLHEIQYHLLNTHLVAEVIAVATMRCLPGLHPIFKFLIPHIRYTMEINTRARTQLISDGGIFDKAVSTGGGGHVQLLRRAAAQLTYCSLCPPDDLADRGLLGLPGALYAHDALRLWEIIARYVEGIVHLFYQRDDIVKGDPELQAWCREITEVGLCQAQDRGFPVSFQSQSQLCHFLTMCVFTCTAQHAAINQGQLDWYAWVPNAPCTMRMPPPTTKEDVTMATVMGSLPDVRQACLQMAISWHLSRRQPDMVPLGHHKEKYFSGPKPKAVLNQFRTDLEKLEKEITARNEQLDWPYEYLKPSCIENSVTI
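Purified human 12hLO (150 nM final) in 25 mM Hepes, 0.01% Triton X-100, pH 7.0 was preincubated 15 min at room temperature with compound. Then 40 uM arachidonic acid was added, 30 min. Hydroperoxide was read by Fe-XO absorbance ratio 573/405 nm.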
ELG1 DNA repair: blocks ELG1-dependent DNA repair in HEK293T cells; actives 2.3% (n = 330,000); Potency, µM (titrated, usually from 46.1 µM), inactives show at the top dose activity change, negative = inhibition, hits mostly inhibitors; HEK293T ELG1-luciferase reporter, luminescence, 16 h; DNA damage induced by 5-fluorouridine; note: nearly all actives have a fitted effect of over 55% in size
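Cells (2,000 per well) received 5-fluorouridine plus test compound or DMSO and were incubated 16 hr at 37 °C, 5% CO2. Luciferase activity was read by luminescence 30 min after ONE-Glo addition; signal suppression marked inhibition of damage-induced ELG1 function.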
VP16 counter: Gal4-VP16 reporter inhibition counter-screen. Drosophila S2 Gal4-VP16 UAS-luciferase, luminescence, 20 h. Potency, µM (doses to about 53.6 µM), for the others: at the highest dose activity, negative = inhibition, most hits filed as inhibitors. actives 3.5% (n = 310,000). AID 2546;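 note: Gal4-VP16 expression switched on by copper sulfate through the metallothionein promoter; nearly all actives have a fitted effect of over 50% in size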
DT40 TDP1 no CPT: qHTS for Inhibitors of human tyrosyl-DNA phosphodiesterase 1 (TDP1): qHTS in cells in absence of CPT; DT40 Tdp1-/- hTDP1 cells, no CPT, ATP luminescence, 48 h; Potency, µM (titrated, usually from 46.2 µM), for the others: top-dose activity change, negative = growth inhibition, actives largely listed as inhibitors; actives 15% (n = 420,000); AID 686978, 2013; note: nearly all actives have a fitted effect of over 55% in size
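Growth kinetics read by CellTiter-Glo luminescence after ≥48 hr at 37 °C. Cells: DT40 Tdp1-/- stably carrying human TDP1, 400 per well, compound exposure in the absence of CPT (DMSO vehicle).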
TDP1 cell CPT: growth inhibition of DT40 Tdp1-/-;hTDP1 cells with camptothecin (screen for TDP1 inhibitors). Potency, µM (series often up to 46.2 µM), without a hit: at the highest dose activity change, negative = growth inhibition, hits mostly inhibitors. chicken DT40 Tdp1-/-;hTDP1 cells + 20 nM CPT, ATP luminescence, 48 h. AID 686979. actives 12% (n = 420,000); note: nearly all actives have a fitted effect of over 55% in size
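Chicken DT40 Tdp1-/- cells stably complemented with human TDP1 were seeded at 400 cells/well in medium containing 20 nM camptothecin, exposed to pin-transferred compounds, and grown at 37 °C for at least 48 hr. Viability was read as ATP luminescence.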
RORg inh: blocks mouse ROR gamma transcriptional activity; Potency, µM (series often up to 53.6 µM), without a hit: at the top dose activity change, negative = inhibition, actives largely listed as inhibitors; P51450; Drosophila S2 Gal4-RORgamma UAS-luciferase reporter, 20 h; actives 5.4% (n = 310,000); note: nearly all actives have a fitted effect of over 60% in size
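Schneider cells (Drosophila), stable Gal4 DBD–ROR gamma + UAS-luc; 1 hr cmpd preincubation; Cu2+ induction 700 uM final; 20 hr ambient; luminescence.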
Numbers without * were called inactive; ? = inconclusive; . = no result shown; [ ] = another dose, or the depositor's remark. Calls come from the whole dose curve; as a rule, active = well fitted curve in the direction sought with a large enough effect; inconclusive = small, poorly fitted or top-dose-only effect, or another doubt; inactive = no such curve, though single readings can be large; an effect the other way counts as inactive or inconclusive. % is set by controls: 0 for no effect and ±100 for the full control effect; potency is the fitted concentration of half-maximal effect.

SMILES | 12-LOX inh | ELG1 DNA repair | VP16 counter | DT40 TDP1 no CPT | TDP1 cell CPT | RORg inh
NC(=O)c1ccc(OCc2ccccc2)cc1 | -2% | . | . | . | . | .
O=C(Nc1ccccc1N1CCOCC1)c1cc(-c2ccco2)nc2ccccc12 | 0% | 5.2µM* | -6% | 21µM* | 21µM* | 18%
N#Cc1ccc(O[C@@H]2CCOC[C@H]2NC(=O)CCN2CCCC2=O)cc1 | 38% | . | . | . | . | .
Cc1c(C)n(C)c2ccc(C(=O)NCCc3ccc(Cl)cc3)cc12 | 0% | . | . | ? | 18µM* | .
C=C1CCC2[C@](C)(CO)C(O)CC[C@]2(C)C1C/C=C1/C(=O)OCC1O (some centres not stated) | . | . | -13% | . | . | 13µM*
CN(C)C(=O)C1C2NC(=S)N(c3ccccc3)C1(C)Oc1ccccc12 (configuration not stated) | ? | -1% | -4% | -1% | 6% | -34%
O=C(Cc1ccc(C(F)(F)F)cc1)N1CC(COc2ccccc2)C2(C1)CN(C(=O)c1cn[nH]c1)C2 (configuration not stated) | 44% | . | . | . | . | .
O=C(c1ccc2c(=O)n(C3CCCC3)c(=S)[nH]c2c1)N1CCN(C2CCCCC2)CC1 | -41% | -5% | 1% | ? | ? | -42%
CCCNc1ncnc2onc(-c3ccc(Cl)cc3)c12 | 0% | . | . | . | . | .
O=C1/C(=C/c2ccc(Cl)c(Cl)c2)CCc2ccccc21 | 4% | . | . | . | . | .
CCc1ccccc1NC(=O)CN(c1ccccc1)S(=O)(=O)c1ccsc1C(=O)OC | -25% | . | . | 18µM* | 16µM* | .
CCOC(=O)C1CCCN(C(=O)c2cccc(S(=O)(=O)N(C)c3ccc(OC)cc3)c2)C1 (configuration not stated) | 8% | -12% | . | ? | ? | .
CC(C(=O)Nc1ccccc1C#N)N(C)Cc1ccccc1N1CCCCC1 (configuration not stated) | 22% | . | . | . | . | .
CCOc1ccc2c(c1)c(C(C)=O)c(C)n2CCc1ccccc1 | 8% | . | . | . | . | .
COc1ccc(OC)c(NS(=O)(=O)c2ccc(-c3cnc(C)o3)cc2)c1 | 4% | . | . | . | . | .
O=C(NC1CCCCC1)C(c1cccnc1)N(C(=O)CCl)c1cccc(Cl)c1 (configuration not stated) | ? | 21µM* | ? | 2.1µM* | 2.1µM* | 13µM*
O=C(Nc1ccc(F)cc1)c1cc(-c2ccco2)on1 | 2% | . | . | . | . | .
Cc1cscc(C)c1=S | 18µM* | . | . | 3% | 6% | .
CCN(CC)c1nc2c3c(nc4c(c3c1C#N)CC(=O)N4c1ccc(Cl)cc1)NC(C)=N2 | ? | ? | -16% | 18µM* | ? | ?
COc1cc(OC)c(C2=NOC(C(=O)N3CCCc4ccccc43)C2)cc1Cl (configuration not stated) | -1% | ? | 4.5µM* | ? | 13µM* | 5.6µM*
COc1ccc2nc(C)cc(Sc3nc4ccccc4s3)c2c1 | -8% | 5.2µM* | ? | 9.2µM* | 9.2µM* | 14µM*
COc1ccc(-c2cc(N3CCCC(NC(=O)c4ccc5ncccc5c4)C3)n[nH]2)cc1 (configuration not stated) | 2% | . | . | . | . | .
N=C(N)c1ccc(OCCCCCOc2ccc(C(=N)N)cc2)cc1 | ? | -12% | 4% | 2.1µM* | 1.8µM* | 1%[10 µM]
CCn1cnc2cc(NCc3nc4ccccc4n3C)ccc21 | 1% | ? | ? | ? | -15% | ?
COCCn1c(C)c(C)c(S(=O)(=O)c2ccc(OC)cc2)c1NC(=O)c1ccco1 | -51% | . | . | . | . | .
SMILES | 12-LOX inh | ELG1 DNA repair | VP16 counter | DT40 TDP1 no CPT | TDP1 cell CPT | RORg inh
CCOC(=O)c1c(NC(=O)CSc2ccccc2C(=O)O)sc(C)c1C | -3% | -15% | -1% | 5% | 6% | 4%
Cc1ccc(-c2cn3ccccc3n2)cc1C | 7% | . | . | . | . | .
O=C1NC[C@H](Cc2ccccc2)N(CCc2cccc(F)c2)C1=O | -4% | -3% | 1% | -4% | -14% | 7%
COc1ccc(/C=C\c2onc(C)c2S(=O)(=O)N2CCC(C(=O)Nc3cccc(Cl)c3)CC2)cc1 | ? | . | . | 9.2µM* | 6.5µM* | .
COc1ccc(S(=O)(=O)N2CCN(c3cc(-c4ccccc4)nc4ncnn34)CC2)cc1 | 15% | 21µM* | ? | 16µM* | 21µM* | ?
COc1ccccc1CNC(=O)Nc1nc(C(N)Cc2ccc(Cl)cc2)cs1 (configuration not stated) | -2% | . | . | ? | ? | .
C=CCNC(=O)c1cnn2c1CN([S+](=O)([O-])c1cccc(C(F)(F)F)c1)CC2 | -1%[6.33 µM] | . | . | . | . | .
CCCNC(=O)COc1ccc(-c2nn(C)c(=O)c3ccccc23)cc1 | 1% | -20% | -12% | 21µM* | ? | ?
CCN(CC)C(=O)c1cccc(-c2csc(C(O)c3cccc(OC)c3)n2)c1 (configuration not stated) | 10% | . | . | 4.6µM* | 23µM* | .
CCCNC(=O)Nc1ccccc1CC(N)=O | 59% | . | . | . | . | .
O=c1c2ccccc2cnn1CCOc1ccccc1 | 12% | ? | 4µM* | ? | -28% | 4.5µM*
CC/C=C/CCO | -1%[176 µM] | . | . | . | . | .
COc1ccc(NC(=O)c2cc3cccc(OC)c3oc2=Nc2ccc(C(=O)O)cc2)cc1OC | -3% | ? | ? | 13µM* | 9.2µM* | 0.45µM*
COc1ccc(C2CC(c3cccc([N+](=O)[O-])c3)=NN2/C(C)=C/C(C)=O)cc1 (configuration not stated) | ? | . | . | ? | 16µM* | .
CC1CCN(CCOCCOc2ccc(Cl)cc2Br)CC1 | ? | -2% | 1% | 21µM* | 13µM* | 38%
CCOCCOC(C)C(=O)N(CC(=O)OCC)CC(C)C (configuration not stated) | 14% | . | . | . | . | .
CN(C)N(Cc1ccccc1)C(=O)C(O)(c1ccccc1)c1ccccc1 | 2% | ? | -6% | 26µM* | ? | -1%
CCN1CCSc2ccc(C(=O)NCc3cccc(F)c3)cc21 | -16% | -1% | 7% | 18µM* | ? | 32%
COc1ccccc1-c1cc(C(F)(F)F)nc(S(=O)(=O)CCCC(=O)O)n1 | 18% | 15% | ? | ? | 14µM* | ?
C[C@H](CO)N1C[C@H](C)[C@@H](CN(C)S(=O)(=O)c2ccccc2)Oc2ccc(NC(=O)Nc3ccc(C(F)(F)F)cc3)cc2C1=O | ? | 21µM* | . | ? | 21µM* | .
COc1ccc(C(=O)N2CCC3(CC2)CC(C(C)C)=NO3)cc1 | 18%[176 µM] | . | . | . | . | .
CC1CN(C2=N/C(=C/c3ccc4c(c3)OCO4)C(=O)N2)CC(C)O1 (configuration not stated) | ? | 21µM* | -8% | ? | -9% | 2%
Cc1nc2ccc(NC(=S)NC3CCCCC3)cc2nc1C | -29% | ? | -7%[10 µM] | -5% | -18% | 5µM*
O=C(c1cc(-c2ccccc2)n[nH]1)N1CCc2c(nc3cc[nH]n3c2=O)C1 | 18% | . | . | . | . | .
